For some of these results: Results with a measured potency or affinity are listed apart.

Our source for the Percent Effect values is ChEMBL document CHEMBL3988442, “University of Dundee, Small-Polar-MMV Screening Library” (2021).

Holding throughout (design): scale not given: direction of the effect not stated beside the values
The target in experiment [1] is Protein translocase subunit SecA (Escherichia coli (strain K12)) (UniProt P10408). Nature of the experiment: Assay to Identify E. coli SecA ATPase Inhibitors. It is filed as functional. As to conditions: 30 µM.
Chain of Protein translocase subunit SecA (Escherichia coli (strain K12)) (P10408 whole entry): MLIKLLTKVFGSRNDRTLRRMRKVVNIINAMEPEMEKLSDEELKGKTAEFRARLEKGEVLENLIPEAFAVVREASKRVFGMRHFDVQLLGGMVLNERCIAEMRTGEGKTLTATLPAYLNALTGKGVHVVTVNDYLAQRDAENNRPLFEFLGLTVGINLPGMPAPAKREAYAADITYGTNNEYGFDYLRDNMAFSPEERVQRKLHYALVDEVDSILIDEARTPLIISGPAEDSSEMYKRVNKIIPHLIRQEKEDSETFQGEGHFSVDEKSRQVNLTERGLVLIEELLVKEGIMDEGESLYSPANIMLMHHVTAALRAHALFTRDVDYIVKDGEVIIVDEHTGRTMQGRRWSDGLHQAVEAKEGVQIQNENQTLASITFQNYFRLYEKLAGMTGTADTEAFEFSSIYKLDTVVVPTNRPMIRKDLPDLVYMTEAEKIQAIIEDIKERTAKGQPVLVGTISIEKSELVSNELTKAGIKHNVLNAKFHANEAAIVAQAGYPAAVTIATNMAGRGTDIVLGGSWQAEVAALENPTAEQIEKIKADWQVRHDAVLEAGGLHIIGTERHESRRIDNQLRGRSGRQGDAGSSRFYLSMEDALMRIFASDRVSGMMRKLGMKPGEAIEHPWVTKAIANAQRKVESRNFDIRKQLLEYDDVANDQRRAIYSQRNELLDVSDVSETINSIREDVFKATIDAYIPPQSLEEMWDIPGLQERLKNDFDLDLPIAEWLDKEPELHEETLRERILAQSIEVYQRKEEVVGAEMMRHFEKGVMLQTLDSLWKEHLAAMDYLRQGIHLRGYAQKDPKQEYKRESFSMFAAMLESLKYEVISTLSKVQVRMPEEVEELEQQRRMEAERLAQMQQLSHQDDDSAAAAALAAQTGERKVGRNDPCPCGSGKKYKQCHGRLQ
Experiment [2] has as its target T1, Ubiquitin-activating enzyme e1, putative (Leishmania donovani (strain BPK282A1)) (UniProt E9BSI1).
T1 sequence (whole entry): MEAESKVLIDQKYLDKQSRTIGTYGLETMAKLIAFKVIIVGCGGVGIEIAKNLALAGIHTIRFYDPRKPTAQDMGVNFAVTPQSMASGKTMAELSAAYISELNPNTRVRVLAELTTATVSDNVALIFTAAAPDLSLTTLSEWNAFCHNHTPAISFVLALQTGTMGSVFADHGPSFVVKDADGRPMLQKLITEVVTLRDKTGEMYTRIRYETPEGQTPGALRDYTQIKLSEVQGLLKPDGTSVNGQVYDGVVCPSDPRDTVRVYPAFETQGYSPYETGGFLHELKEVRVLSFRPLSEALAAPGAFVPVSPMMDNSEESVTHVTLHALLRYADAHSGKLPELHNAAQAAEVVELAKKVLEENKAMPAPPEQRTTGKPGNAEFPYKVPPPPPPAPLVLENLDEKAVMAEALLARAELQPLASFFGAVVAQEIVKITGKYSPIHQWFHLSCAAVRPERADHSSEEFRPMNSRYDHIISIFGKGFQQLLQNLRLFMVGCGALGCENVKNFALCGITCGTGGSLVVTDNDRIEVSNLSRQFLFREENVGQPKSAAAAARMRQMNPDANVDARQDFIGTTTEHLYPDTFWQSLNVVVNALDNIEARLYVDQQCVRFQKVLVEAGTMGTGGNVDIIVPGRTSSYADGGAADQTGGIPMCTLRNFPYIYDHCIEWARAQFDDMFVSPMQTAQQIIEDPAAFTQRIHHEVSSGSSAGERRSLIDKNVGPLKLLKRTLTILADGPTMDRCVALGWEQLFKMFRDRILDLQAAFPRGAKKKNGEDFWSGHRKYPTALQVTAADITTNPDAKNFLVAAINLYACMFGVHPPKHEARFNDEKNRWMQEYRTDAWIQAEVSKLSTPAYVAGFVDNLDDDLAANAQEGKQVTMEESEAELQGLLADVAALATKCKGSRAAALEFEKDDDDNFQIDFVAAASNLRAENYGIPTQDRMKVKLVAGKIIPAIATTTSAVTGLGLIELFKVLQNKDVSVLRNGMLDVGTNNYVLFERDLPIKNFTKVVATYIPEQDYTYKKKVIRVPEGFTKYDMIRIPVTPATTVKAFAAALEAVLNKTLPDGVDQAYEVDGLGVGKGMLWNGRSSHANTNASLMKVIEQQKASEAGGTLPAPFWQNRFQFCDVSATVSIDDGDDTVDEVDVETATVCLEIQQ
Put plainly: Leishmania donovani Ubiquitin Activating Enzyme (LdE1). The class given is functional. As to conditions: 30 µM.

For experiment [3], the target named is AMP-activated protein kinase, AMPK (Homo sapiens) (UniProt P54646+O43741+P54619+Q9UGJ0+Q9Y478+Q13131+Q9UGI9). Put plainly: AMP-dependent Kinase enzyme assay. An in vitro enzyme assay that detects ADP turnover that is directly proportional to AMPK activity. This uses naive AMPK that is activated during the assay with MK-8722. It is filed as functional. Conditions: 30 µM.

The target in experiment [4] is Sialic acid-binding Ig-like lectin 9 (Homo sapiens) (UniProt Q9Y336). Nature of the experiment: Hs-Siglec9 ALPHAscreen SOP 20170721. As to conditions: 10 µM. In general terms: In Alpha technology, singlet oxygen from a donor bead excites a nearby acceptor bead.
Chain of Sialic acid-binding Ig-like lectin 9 (Homo sapiens) (Q9Y336 whole entry): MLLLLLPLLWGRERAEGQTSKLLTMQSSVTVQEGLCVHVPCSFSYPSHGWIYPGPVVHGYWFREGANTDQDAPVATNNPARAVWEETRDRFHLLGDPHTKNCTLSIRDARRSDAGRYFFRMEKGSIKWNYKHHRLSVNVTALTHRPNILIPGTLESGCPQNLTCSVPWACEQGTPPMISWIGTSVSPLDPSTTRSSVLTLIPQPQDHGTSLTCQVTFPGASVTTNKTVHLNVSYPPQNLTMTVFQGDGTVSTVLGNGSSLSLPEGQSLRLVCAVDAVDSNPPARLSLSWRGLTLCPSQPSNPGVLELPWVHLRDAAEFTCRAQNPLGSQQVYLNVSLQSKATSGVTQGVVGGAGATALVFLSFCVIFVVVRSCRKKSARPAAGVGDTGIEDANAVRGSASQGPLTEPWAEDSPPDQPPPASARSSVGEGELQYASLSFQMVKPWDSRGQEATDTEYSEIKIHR
The next experiment has as its system Trypanosoma cruzi. Put plainly: Trypanosoma cruzi phosphomannomutase and mannose-1-phosphate guanylyltransferase assay. The class given is functional. As to conditions: 10 µM.
In experiment [5] the target is T2, Arginase-2, mitochondrial (Homo sapiens) (UniProt P78540).
T2 sequence (whole entry): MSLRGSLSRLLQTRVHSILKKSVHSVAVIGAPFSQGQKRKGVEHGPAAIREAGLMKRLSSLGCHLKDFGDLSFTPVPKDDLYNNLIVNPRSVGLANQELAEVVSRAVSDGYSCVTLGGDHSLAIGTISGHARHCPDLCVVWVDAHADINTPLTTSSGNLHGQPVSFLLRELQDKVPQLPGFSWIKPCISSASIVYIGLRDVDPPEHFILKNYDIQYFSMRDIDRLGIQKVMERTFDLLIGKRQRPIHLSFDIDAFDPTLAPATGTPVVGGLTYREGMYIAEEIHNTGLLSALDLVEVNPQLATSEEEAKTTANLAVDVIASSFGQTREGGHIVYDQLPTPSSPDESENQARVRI
Nature of the experiment: in vitro enzyme assay to detect the production of urea directly proportional to the activity of Arginase II. Also: in the data most compounds retested in dose-response had high values. As to conditions: 33.3 µM. The class given is functional.

For experiment [6], the target named is T3, Proteasome subunit beta (Trypanosoma cruzi) (UniProt O96673).
T3 sequence (whole entry): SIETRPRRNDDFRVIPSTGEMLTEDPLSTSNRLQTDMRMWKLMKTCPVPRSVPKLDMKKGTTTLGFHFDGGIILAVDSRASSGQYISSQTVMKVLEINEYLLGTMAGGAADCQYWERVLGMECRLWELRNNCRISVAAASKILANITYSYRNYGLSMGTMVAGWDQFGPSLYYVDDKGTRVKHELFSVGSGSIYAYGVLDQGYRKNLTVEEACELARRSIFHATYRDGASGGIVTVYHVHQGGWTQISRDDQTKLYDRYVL
Put plainly: Trypanosoma cruzi proteasome chymotrypsin-like activity (TcProtChymo) assay. Also: in the data most compounds retested in dose-response had high values. The class given is functional. Conditions: 9.37 µM.

The species entered for a further experiment is Homo sapiens. Nature of the experiment: To identify inhibition of the IFN signalling (Jak-Stat) pathway via expression of an eGFP reporter gene under the control of an IFN-stimulated response element (ISRE) containing MxA promoter. It is filed as functional. Conditions: 30 µM. (In general: Reporter assays use an easily measured gene product as a stand-in for the process of interest.)

In experiment [7] the target is T4, Tyrosyl-tRNA synthetase, putative (Trypanosoma cruzi (strain CL Brener)) (UniProt Q4DSP6).
T4 sequence (whole entry): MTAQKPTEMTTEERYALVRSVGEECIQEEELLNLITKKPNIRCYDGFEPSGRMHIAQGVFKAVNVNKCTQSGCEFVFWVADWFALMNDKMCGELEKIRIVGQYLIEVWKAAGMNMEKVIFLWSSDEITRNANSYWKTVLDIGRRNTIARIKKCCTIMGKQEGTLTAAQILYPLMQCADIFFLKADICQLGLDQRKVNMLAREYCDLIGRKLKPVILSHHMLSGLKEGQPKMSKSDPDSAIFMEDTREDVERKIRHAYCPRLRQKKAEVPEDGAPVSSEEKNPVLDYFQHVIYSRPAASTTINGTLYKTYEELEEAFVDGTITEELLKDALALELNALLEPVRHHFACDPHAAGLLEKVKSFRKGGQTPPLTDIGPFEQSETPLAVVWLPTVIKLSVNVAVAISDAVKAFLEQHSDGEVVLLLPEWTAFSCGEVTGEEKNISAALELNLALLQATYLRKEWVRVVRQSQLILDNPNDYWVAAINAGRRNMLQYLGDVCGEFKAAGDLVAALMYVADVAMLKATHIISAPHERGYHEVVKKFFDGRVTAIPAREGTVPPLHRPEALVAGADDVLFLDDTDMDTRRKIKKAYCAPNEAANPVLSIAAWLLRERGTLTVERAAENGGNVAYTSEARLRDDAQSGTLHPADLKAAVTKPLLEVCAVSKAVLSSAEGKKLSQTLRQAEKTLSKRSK
Nature of the experiment: Trypanosoma cruzi tyrosyl tRNA synthetase (TcYRS) _High Tyrosine SOP. Also: in the data most compounds retested in dose-response had high values. Conditions: 30 µM. The class given is functional.

The target of experiment [8] is T4, Tyrosyl-tRNA synthetase, putative (Trypanosoma cruzi (strain CL Brener)). Put plainly: Trypanosoma cruzi tyrosyl tRNA synthetase (TcYRS) SOP. It is filed as functional. Conditions: 30 µM.
In experiment [9] the target is Chromo domain-containing protein 1 (Saccharomyces cerevisiae (strain ATCC 204508 / S288c) (Baker's yeast)) (UniProt P32657). Nature of the experiment: ScCHD-1 Enzyme Inhibition Assay. Also: in the data most compounds retested in dose-response had high values. The class given is functional. As to conditions: 30 µM.
Chain of Chromo domain-containing protein 1 (Saccharomyces cerevisiae (strain ATCC 204508 / S288c) (Baker's yeast)) (P32657 whole entry, the tested form may be a part): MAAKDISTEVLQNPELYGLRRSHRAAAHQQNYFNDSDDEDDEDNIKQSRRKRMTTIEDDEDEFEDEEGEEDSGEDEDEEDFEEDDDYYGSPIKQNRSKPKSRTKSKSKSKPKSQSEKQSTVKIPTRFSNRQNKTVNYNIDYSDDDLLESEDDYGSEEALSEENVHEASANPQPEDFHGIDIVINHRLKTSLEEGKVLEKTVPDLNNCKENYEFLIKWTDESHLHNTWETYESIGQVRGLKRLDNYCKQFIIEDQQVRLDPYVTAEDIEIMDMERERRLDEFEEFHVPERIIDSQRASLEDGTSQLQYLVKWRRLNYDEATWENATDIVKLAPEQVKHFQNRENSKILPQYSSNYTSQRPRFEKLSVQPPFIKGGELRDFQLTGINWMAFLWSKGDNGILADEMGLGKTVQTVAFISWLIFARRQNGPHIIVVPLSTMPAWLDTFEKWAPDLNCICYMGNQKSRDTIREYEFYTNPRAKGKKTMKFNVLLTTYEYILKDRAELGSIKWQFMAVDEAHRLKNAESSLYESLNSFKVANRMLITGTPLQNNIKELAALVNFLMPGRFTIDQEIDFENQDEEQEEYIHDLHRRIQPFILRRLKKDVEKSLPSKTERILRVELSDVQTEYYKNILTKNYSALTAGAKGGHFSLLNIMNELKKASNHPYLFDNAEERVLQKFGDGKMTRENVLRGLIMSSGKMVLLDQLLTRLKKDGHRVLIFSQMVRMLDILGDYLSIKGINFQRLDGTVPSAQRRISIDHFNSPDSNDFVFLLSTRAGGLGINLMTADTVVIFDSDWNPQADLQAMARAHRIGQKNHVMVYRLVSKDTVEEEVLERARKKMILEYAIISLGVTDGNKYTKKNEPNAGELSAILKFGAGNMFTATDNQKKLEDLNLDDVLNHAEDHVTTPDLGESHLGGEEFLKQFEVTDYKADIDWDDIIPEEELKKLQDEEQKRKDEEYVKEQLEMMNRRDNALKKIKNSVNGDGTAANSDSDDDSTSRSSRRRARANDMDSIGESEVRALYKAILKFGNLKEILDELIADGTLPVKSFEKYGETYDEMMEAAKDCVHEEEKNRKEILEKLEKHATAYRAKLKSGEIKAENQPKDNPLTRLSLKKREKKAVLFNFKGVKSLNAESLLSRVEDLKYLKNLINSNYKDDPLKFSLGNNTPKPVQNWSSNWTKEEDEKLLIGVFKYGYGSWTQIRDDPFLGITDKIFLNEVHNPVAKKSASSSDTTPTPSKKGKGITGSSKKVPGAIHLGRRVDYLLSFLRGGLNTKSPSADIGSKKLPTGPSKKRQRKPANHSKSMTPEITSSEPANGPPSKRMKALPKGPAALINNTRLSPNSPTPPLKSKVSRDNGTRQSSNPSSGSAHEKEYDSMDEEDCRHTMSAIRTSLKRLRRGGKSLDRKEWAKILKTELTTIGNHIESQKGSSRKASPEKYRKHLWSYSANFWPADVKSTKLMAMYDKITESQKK

With `O=C(C1CCCCN1Cc1nc(-c2ccco2)no1)N1CCCC1` (stereo not drawn), the Percent Effect in experiment [1] was -8.23%; in experiment [2], -2.7%; in experiment [3], 7.91%; in experiment [4], 4.5%; in the experiment with Trypanosoma cruzi, -5.11%; in experiment [5], -1.66%. The Percent Effect was 2.33% in experiment [6]; 6.46% in the experiment listed under Homo sapiens; 0% in experiment [7]; 3.66% in experiment [8]; 5.11% in experiment [9].

Take `O=C(CN1CCCCCCC1=O)NCc1ccccn1`: the Percent Effect in [1] is -1.09%; in experiment [2], 5.48%; in experiment [3], -2.69%; in experiment [4] it was 1.29%; in the experiment with Trypanosoma cruzi, 2.78%; in experiment [5], 2.4%. Also, the Percent Effect in experiment [6] is 1.46%; in the experiment filed under Homo sapiens, 0.819%; in experiment [7], 5.21%; in experiment [8], 11.1%; in experiment [9], -5.16%.

With `Cc1n[nH]c(C)c1-c1cnc(CC2CCN(C)C2)cn1` (stereo not drawn), the Percent Effect in experiment [1] is -1.87%; in experiment [2] it was 2.67%; in experiment [3], 9.74%; in experiment [4] it was 4.94%; in the experiment with Trypanosoma cruzi it was 3.94%; in experiment [5] it was -3.5%. Further, the Percent Effect was 0.793% in experiment [6]; -2.19% in the experiment listed under Homo sapiens; 4.25% in experiment [7]; 6.41% in [8]; -1.01% in [9].

For the molecule `CC(C)S(=O)(=O)NCC1CCCN(C(=O)c2ccc3c(c2)OCCO3)C1` (stereo not drawn), the Percent Effect is -6.68% in experiment [1]; 5.48% in [2]; 3.11% in experiment [3]; -9.4% in experiment [4]; 0.196% in the experiment with Trypanosoma cruzi; 0% in experiment [5]. For the same molecule, the Percent Effect in experiment [6] was 7.81%; in the experiment filed under Homo sapiens, 5.65%; in [7], -1.07%; in [8], 5%; in experiment [9] it was -3.79%.

Turning to `O=S(=O)(NCc1ccccc1Cn1cncn1)C1CCCC1`, the Percent Effect in experiment [1] was -2.89%; in experiment [2], 8.86%; in experiment [3], 4.47%; in experiment [4], 2.98%; with Trypanosoma cruzi, -3.59%; in experiment [5] it was 1.5%. For the same molecule, the Percent Effect is 10.1% in [6]; 5.73% in the experiment listed under Homo sapiens; 8.33% in experiment [7]; 12.7% in experiment [8]; -12.6% in experiment [9].

Turning to `CCO[C@@H]1CO[C@@]2(CCCN(C(=O)COc3ccccc3OC)C2)C1`, the Percent Effect in experiment [1] was 2.9%; in experiment [2], 18.2%; in experiment [3], 3.83%; in [4] it was -2.8%; with Trypanosoma cruzi, 0.888%; in experiment [5], 8.39%. For the same molecule, the Percent Effect in experiment [6] was 8.7%; in the experiment filed under Homo sapiens it was 25.1%; in [7], 6.35%; in experiment [8], 16.7%; in experiment [9], -9.93%.

Turning to `Cc1nc(CN2CC3(CCN(c4ncc(F)cn4)C3)CC2=O)cs1` (stereo not drawn), the Percent Effect in experiment [1] is -1.99%; in experiment [2], 0%; in experiment [3] it was 8.52%; in [4], 6.6%; with Trypanosoma cruzi it was -0.69%; in experiment [5], 1.94%. Also, the Percent Effect in [6] was 0.348%; in the experiment listed under Homo sapiens it was 7.34%; in experiment [7] it was 3.17%; in experiment [8] it was 8.97%; in experiment [9], -4.69%.

With `Cc1cccc(-c2nc(C)nn2CC(=O)NC2CCCC2)c1`, the Percent Effect in [1] is -5.38%; in experiment [2], 23.4%; in experiment [3] it was -6.06%; in experiment [4], 8.2%; with Trypanosoma cruzi, 6.93%; in [5], 3.2%. Also, the Percent Effect is 18.6% in [6]; 5.48% in the experiment filed under Homo sapiens; 9.71% in experiment [7]; 26.8% in experiment [8]; -9.1% in experiment [9].
